# Shown are actives, neighbours in structure and some others; about 11% of the full set was active somewhere.
# IMPase inh = cell-permeable inhibitors of inositol monophosphatase (IMPase) | inhibition (IP1 accumulation), % at 46.1 µM | AID 901 | CHO-M1 cells, IP1 accumulation, HTRF TR-FRET ratio | 120,000 tested, under 10 active | P97697; active means well fitted curve in the direction sought with a large enough effect in the signal ratio, not every such curve was filed as active; inconclusive means small, poorly fitted or top-dose-only effect, or a change in a side signal; inactive means no such curve, though single readings can be large or run the other way; the % refers to the signal ratio;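 further: cells stimulated with carbachol in lithium chloride buffer; plate controls were DMSO basal wells for no effect and reference inhibitor wells for full effect; higher means more IMPase inhibition seen as more IP1 and lower FRET ratio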
#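 In this qHTS, compounds (final up to 46 uM) act on CHO-M1 cells that are then activated through the M1 receptor with carbachol, in pH 7.4 buffer containing 50 mM LiCl, for 30 min. IP1 accumulation is quantified by the IP-One immunoassay.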
# PNC assembly inh = inhibitors of perinucleolar compartment assembly | PC3M PTB-GFP, PNC prevalence imaging, 16 h; active compounds read low | activity change (PNC), negative = inhibition, % at 10 µM | 140,000 tested, 3.1% active | AID 2417;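 active means readout at or below -70, meaning at least 70% loss of cells showing the perinucleolar compartment, a nuclear body marking cancer cells; inconclusive means readout between -30 and a set limit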;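 further: plate controls were DMSO wells for no effect and camptothecin positive control wells for full effect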
#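 Compounds are pinned in duplicate onto adhered PC3M cells stably expressing GFP-tagged PTB and incubated 16 h at 37 C. Cells are then fixed, nuclei stained with Hoechst, and PNC-positive cells counted.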
# HPGD block = blocks human HPGD enzyme activity | P15428 | Potency, µM, for inactives: top-dose activity change, negative = inhibition, usual class: inhibitors | purified HPGD, NADH fluorescence kinetic, PGE2 substrate | 150,000 tested, 4.3% active | AID 894; further: potency means the concentration at half of the fitted maximal effect
#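 20 nM HPGD preincubated 15 min at room temperature with compound in 50 mM Tris-HCl pH 8, 0.01% Tween 20. Started with 1 mM NAD+ and 30 uM prostaglandin E2; NADH fluorescence (360/450 nm) read 5 times over 30-s intervals, last minus first.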
# ALDH1A1 inh = blocks purified human ALDH1A1 activity. P00352. AID 1030. 220,000 tested, 7.3% active. Purified ALDH1A1, NADH fluorescence, propionaldehyde substrate. Potency, µM (top dose mostly 75.3 µM), for the others: at the top dose activity, negative = inhibition, usual class: inhibitors;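 further: potency means the concentration at half of the fitted maximal effect; plate controls were no enzyme wells and a reference inhibitor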
# Target sequence (P00352 whole entry, looked up): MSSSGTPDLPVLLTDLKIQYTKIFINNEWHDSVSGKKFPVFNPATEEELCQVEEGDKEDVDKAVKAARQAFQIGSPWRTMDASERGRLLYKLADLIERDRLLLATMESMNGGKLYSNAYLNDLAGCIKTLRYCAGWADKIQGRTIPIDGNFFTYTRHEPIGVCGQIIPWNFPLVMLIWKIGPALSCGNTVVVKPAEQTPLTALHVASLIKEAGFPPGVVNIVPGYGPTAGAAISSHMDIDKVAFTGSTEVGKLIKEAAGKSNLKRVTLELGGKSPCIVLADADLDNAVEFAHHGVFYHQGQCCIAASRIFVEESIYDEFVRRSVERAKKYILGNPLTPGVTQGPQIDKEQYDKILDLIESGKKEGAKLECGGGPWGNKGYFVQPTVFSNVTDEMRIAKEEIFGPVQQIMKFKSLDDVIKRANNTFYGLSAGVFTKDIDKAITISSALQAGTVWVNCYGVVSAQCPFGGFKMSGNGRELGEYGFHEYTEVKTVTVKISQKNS
# IMPase Li inh = cell-permeable IMPase inhibitors with lithium potentiation; CHO-M1 cells, IP1 TR-FRET (IP-One), carbachol + lithium; Potency, µM (titrated, usually from 59.4 µM), for inactives: top-dose activity, negative = IMPase inhibition, actives largely listed as inhibitors; 210,000 tested, 0.35% active; AID 1457; active means well fitted inhibition curve with a large enough effect; inconclusive means small, poorly fitted or top-dose-only effect; inactive means no such curve, though single readings can be large or run the other way;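 further: IP1 builds up when IMPase is blocked and the TR-FRET signal falls; potency means the concentration at half of the fitted maximal effect; plate controls were basal vehicle for no effect and high inhibitor control for full effect; nearly all actives have a fitted effect of over 50% in size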
#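 CHO cells stably expressing M1 receptor (2000/well) were cultured 16–30 h, then exposed to compounds with a small lithium addition for 30 min at 37C. IP1 was measured by TR-FRET competition; AC50 from Hill fits.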
# * = called active by the depositor; ? = inconclusive; nt = not tested or not shown; [ ] = another dose, or the depositor's remark. Unless noted, the call rests on the fitted dose curve; in most records, active means well fitted inhibition curve with a large enough effect (not every such curve was filed as active); inconclusive means small, poorly fitted or top-dose-only effect, or another doubt; inactive means no such curve, though single readings can be large or run the other way. Unless noted, on the % scale 0 is the no-effect control and ±100 the full control effect.
SMILES,IMPase inh,PNC assembly inh,HPGD block,ALDH1A1 inh,IMPase Li inh
COC(=O)c1c(NC(C)=O)sc2c1CCCCC2,nt,-3,28µM*,16µM*,-1%
O=C(COC(=O)C1CCN(S(=O)(=O)c2cccs2)CC1)c1cc2ccccc2o1,1,?,?,16µM*,15%[38.3 µM]
CC(=O)CCc1c(C)c2cccc(C)c2[nH]c1=O,-6,28,?,-11%,7%[38.3 µM]
CCOC(=O)N1CCC(NC(=O)C(NC(=O)C2CCC(C)CC2)C(C)CC)CC1 (configuration not stated),4,?,-4%,14%,-3%[38.3 µM]
COc1ccc(NC(=O)/C=C/c2ccco2)cn1,nt,nt,nt,7.1µM*,5%
CCOC(=O)CC(=O)CSc1[nH]c(=O)cc(C)c1C#N,0,-9,14µM*,-1%,-9%[38.3 µM]
NC(=O)c1nn(-c2cccc(Cl)c2)c(=O)cc1O,4,-100*,-8%,3%,11%[38.3 µM]
[O-]/[N+](=C\c1ccncc1)c1ccc(Br)cc1,nt,?,?,1.1µM*,-2%
O=C1C(Cl)=C(Sc2nnc3c4ccccc4c4ccccc4c3n2)C(=O)c2ccccc21,nt,nt,?,?,15%
O=C(O/N=C(\c1ccccc1)c1ccccn1)c1ccc(Cl)c(Cl)c1,-4,-107*,-24%,?,8%
C#CCOC(=O)Nc1ccc(OCC(F)(F)F)nc1,nt,nt,nt,4%,nt
CCCC(C)NC(=O)Cc1ccccc1 (configuration not stated),nt,nt,nt,3%,nt
CCN(CC)CC(C)OC(=O)COc1ccc(OC)cc1 (configuration not stated),6,?,2%,1%,1%
CCN(CC(=O)Nc1ccc(NC(C)=O)cc1)c1ccc(C(F)(F)F)cn1,nt,11,-20%,11%,1%
CCCOc1ccccc1C1CC(=O)Nc2cc3c(cc21)OCCO3 (configuration not stated),?,-116*,-12%,-10%,11%
COc1ccc(CCN2C(=S)N(C)C(=O)C2CC(=O)Nc2ccc(F)cc2)cc1 (configuration not stated),nt,nt,nt,1.3µM*,nt
Cc1[nH]nc(SCC(=O)N2CCCCC2)c1[N+](=O)[O-],3,27,28µM*,?,18%[38.3 µM]
Oc1cccc(NC(=S)Nc2cccnc2)c1,nt,-88*,-10%,-7%,-10%
O=C(C1CCCO1)N1CCN(Cc2nc3ccccc3c(=O)[nH]2)CC1 (configuration not stated),-5,-135*,-11%,?,26%[38.3 µM]
COc1cc(C(C)=O)ccc1OCC(O)CN1CCN(S(=O)(=O)c2ccccc2)CC1 (configuration not stated),4,11,-9%,28µM*,-4%[38.3 µM]
Cn1c(=O)c(-c2ccc(F)cc2)nc2cncnc21,nt,nt,-11%,-15%,3%
CN(C)c1cccc(NC(=O)Cc2ccc(F)cc2)c1,5,-21,-9%,14µM*,8%[38.3 µM]
CCN(CC)S(=O)(=O)c1cccc(NC(=O)c2ccc(Sc3nncn3C)c([N+](=O)[O-])c2)c1,nt,nt,nt,?,15%
CN(Cc1ccccc1)C(=O)c1c[nH]c2ccc(S(=O)(=O)N3CCOCC3)cc2c1=O,nt,22,?,?,-1%
CCCCCCCCCCCCCCCCCC(=O)OC(CC(=O)O)C[N+](C)(C)C (configuration not stated),nt,nt,-6%,-15%,37%
SMILES,IMPase inh,PNC assembly inh,HPGD block,ALDH1A1 inh,IMPase Li inh
Cc1ccc(S(=O)(=O)NCCCCCC(=O)Nc2ccccn2)cc1,6,16,-3%,22µM*,23%[38.3 µM]
COC(=O)[C@@]1(Cc2ccccc2)[C@H]2c3cc(C(=O)N4CCCC4)n(Cc4cc(F)cc5c4OCOC5)c3C[C@H]2CN1C(=O)c1ccccc1,nt,nt,-12%,1%,20%
COc1cccc(OCCCCCCN2CCOCC2)c1,12,2,-9%,4µM*,13%[38.3 µM]
COc1ccc(OC)c(C2NC(=S)NC(C)=C2C(=O)Nc2ccccn2)c1 (configuration not stated),nt,nt,nt,-4%,5%
COc1cc(/C=N/OCC(=O)Nc2ccc(OC(F)F)cc2)ccc1OCc1ccccc1,nt,-6,-14%,-2%,5%
COCCn1c(=O)c(CCc2ccccc2)nc2cnc(N(C)C)nc21,nt,nt,nt,?,3%
COc1ccc(Nc2ncnc3ccccc23)cc1,11,?,-4%,14%,33%[38.3 µM]
COc1ccccc1NC(=O)NCC(c1ccco1)N1CCCCC1 (configuration not stated),nt,nt,nt,3%,?
Cc1csc(SCC(=O)NCCc2ccc(Cl)cc2Cl)n1,-2,0,28µM*,1%,-10%
CS(=O)(=O)N(CC(=O)Nc1ccccc1C(=O)N1CCCC1)c1cccc([N+](=O)[O-])c1,nt,nt,nt,16µM*,0%
CCN=C1NN=C(c2ccc(C)cc2)CS1,-20,32,28µM*,25µM*,-17%[38.3 µM]
COc1ccc(-c2noc(CCC(=O)N3CCN(Cc4ccccc4)CC3)n2)cc1,3,-12,-5%,?,13%[38.3 µM]
Cc1ccc(NC(=O)C(C)Sc2nc(=O)cc(N)n2-c2cccc(C)c2)cc1 (configuration not stated),-3,nt,nt,nt,nt
COc1ccc(NC(=O)C/C(C)=N/NC(=O)c2ccncc2)c([N+](=O)[O-])c1,nt,nt,nt,3.5µM*,18%
COc1ccc(C(=O)C2CCCN(C(=O)CCc3ccccn3)C2)c(C)c1 (configuration not stated),nt,nt,nt,7%,4%
Cc1ccccc1NC(=O)CC1SCCNC1=O (configuration not stated),16,-92*,-14%,20%,16%[38.3 µM]
Cc1ccc(CNC(=O)C23CN(Cc4ccccc4)CC2C(c2cccc([N+](=O)[O-])c2)=NO3)cc1 (configuration not stated),5,48,-22%,?,-7%
O=C(OC1Cc2c(O)cc(O)cc2OC1c1cc(O)c(O)c(O)c1-c1c(C2Oc3cc(O)cc(O)c3CC2OC(=O)c2cc(O)c(O)c(O)c2)cc(O)c(O)c1O)c1cc(O)c(O)c(O)c1 (configuration not stated),nt,nt,22µM*,-1%,-15%
S=C(c1ccc(N2CCOCC2)cc1)N1CCCCC1,-1,335,-27%,-6%,15%
CN(CCc1ccccn1)C(=O)Nc1ccc(Cl)cc1,5,?,-4%,-1%,-12%[38.3 µM]
COc1ccc(C2C(C#N)=C(N)SC(N)=C2C#N)cc1OC,-12,?,16µM*,28µM*,-15%[38.3 µM]
CN(C)c1ncc2nc(-c3ccc(Cl)cc3)c(=O)n(Cc3cccs3)c2n1,nt,nt,nt,?,2%
S=C(NNc1cccc(Cl)c1)NC1CCCCC1,nt,nt,nt,25µM*,-2%
COC(=O)C(C)NC(=O)CNS(=O)(=O)c1ccc(F)cc1 (configuration not stated),nt,nt,nt,1%,-6%

# High-throughput results: PubChem BioAssay, National Center for Advancing Translational Sciences (NCATS)
